One experiment addresses T1, ETS1 (UniProt P14921).
T1 sequence: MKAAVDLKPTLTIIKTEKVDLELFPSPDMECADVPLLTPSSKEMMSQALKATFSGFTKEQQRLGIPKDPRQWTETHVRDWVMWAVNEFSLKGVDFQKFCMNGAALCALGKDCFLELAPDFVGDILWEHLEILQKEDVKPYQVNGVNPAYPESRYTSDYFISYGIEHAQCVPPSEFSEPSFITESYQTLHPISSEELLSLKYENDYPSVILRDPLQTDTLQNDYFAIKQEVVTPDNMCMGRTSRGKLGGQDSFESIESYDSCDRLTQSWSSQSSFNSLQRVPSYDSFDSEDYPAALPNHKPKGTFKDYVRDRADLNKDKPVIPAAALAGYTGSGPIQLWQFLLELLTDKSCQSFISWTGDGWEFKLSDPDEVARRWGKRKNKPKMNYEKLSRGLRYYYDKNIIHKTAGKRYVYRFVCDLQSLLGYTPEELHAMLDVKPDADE
Description: ETS1 binding intensity (PBM fluorescence), ETS1 alone (arbitrary fluorescence units); higher = stronger binding. As to conditions: ETS1 concentration 1 nM; RUNX1 concentration 0 nM.
Take GCCCCTCTTCCTGACTCACACAACCGCCTCTAGTCT: the ETS1 binding intensity came out at 457.

In turn, AAAACGCGGAAATACGGTGGCTGCGGCCCGCGGGCA displayed an ETS1 binding intensity of 494.

In the case of GCTTTGCAGTTTCCTCTGTGGAACACCACACACAGT, the ETS1 binding intensity worked out at 418.

On to GCGGAGTGTTACGTAGGAAGTGGTTGTGACGTCATT, for which the ETS1 binding intensity was found to be 1190.

In turn, TTCTGGACATGCTTCCTGTGGCTTCTCTCCTGCGCT came in with an ETS1 binding intensity of 845.

Sequence CTGGCCAGCTCCCACGGATGTGGTAGGCAGGCAGCA returned an ETS1 binding intensity of 965.

In turn, GCACGCGCCGGGCGGAACCCACAGGCCTGGAAGCGA displayed an ETS1 binding intensity of 537.

Regarding ACCACCCCCCGTTTCCTCCGAAGTGGTTGGTGCCTT, the ETS1 binding intensity is 590.

CCTCATTTCCGGGCTGTTTGCGCGCAAGCCCACATC returned an ETS1 binding intensity of 1090.

Sequence GCGGAGGGAAGCGGAAATACTTGCGGTGGGGGCGAC registered an ETS1 binding intensity of 3700.

In the case of ACAGTTTCCTTGCTGTGATGTCAGCCCCCGCCGCAG, the ETS1 binding intensity stood at 709.

GCTTCGTTTCCCGCCGGGGCTCACCGCGCCCCCCTA showed an ETS1 binding intensity of 621.

The sequence GGAGCAGGAAGCGTCGCCGGGGGGCCCACAAGGGTA had an ETS1 binding intensity of 528.

The sequence CTGGAAACCATTTCCTTTGTGGCCATGAAACAATGG registered an ETS1 binding intensity of 594.

CAGTCAGACGGAAGCCCGGCTTCTGTGGTGCCTGCC had an ETS1 binding intensity of 459.

Consider CTCTTCTCAGGAAGGGGCTGTGGGATGTAGGATTCC, for which the ETS1 binding intensity stood at 638.

On to GTGACCCAATACTTCCTGCCACAATACTGAGAACTC, for which the ETS1 binding intensity was 841.

As for AAGATGCCCCCTTCCGCTGGAAAGCGGTAATGCCCA, the ETS1 binding intensity stood at 724.

For CACTCCCCCATTCCGGCTGCAGGTTGAGGTTTGGAA, the ETS1 binding intensity was 517.

The sequence CAGAGACACCTGCGGAAGCCACAGGGAGGTCACAGA showed an ETS1 binding intensity of 495.

In the case of AACAGATCCTTCCTGGCCCCCACTAGCCACAGGTTT, the ETS1 binding intensity was found to be 490.

With CCGCCTCCGGAAGAATTCTCTGCGGGCATGTTGCTG, the ETS1 binding intensity was 736.

In turn, TGCACACATGAGGAAGGGGTAAGTGGTTTTCCCTAC had an ETS1 binding intensity of 498.

GGAGCAACCGGCCGGATACCGCCACAGCCCTGGCAG gave an ETS1 binding intensity of 1720.

GCAGAAGGAAGTGTGGCTTGGCGCGGTGGCTCACAC returned an ETS1 binding intensity of 475.

As for ACCAGGATGTAGTTTAGCTTAGGGGTGGTTATATCG, the ETS1 binding intensity came out at 603.

With AGCACAGGTTCCCAGGAAATGTGGGTTGAACAAGGC, the ETS1 binding intensity came to 1250.

TCAGGGTCAGCAGGAGGAAACCACGCACTACATGCT had an ETS1 binding intensity of 437.

Sequence TTGGTGGCTTCCTGCCCAGGAGACCACACCCAGCTT yielded an ETS1 binding intensity of 540.

GTCGTGTTTGGCTTCCTGTGGGCACGCCTGCGTAGC had an ETS1 binding intensity of 589.

GCAGGAAACGCTTTCTTAACACTATGTGGGTGAGGT: the ETS1 binding intensity turned out to be 763.

GCAGGCGTGCGCTTCCGCTCCAACCCGCGCACTTCG displayed an ETS1 binding intensity of 1110.

Regarding AGCGCTTCCCCTTCCGCTGCCGCAGCCGCCGCCTCC, the ETS1 binding intensity was 498.

As to CTAAGTGCTCTTCCTGCCAACCTGTGGGCGCCTGGC, the ETS1 binding intensity is 559.

The sequence CTGAGGCGCGCCGGAAGGGCTAGCGGTCCCAGCATA registered an ETS1 binding intensity of 1280.

Sequence TGAGGGCATAGGAAGTGATGGCCGCAAGGGGATGCC showed an ETS1 binding intensity of 1860.

Turning to TTCAAAGGAGTCCAAGGAAGTGGTTTAACAGCGATG, the ETS1 binding intensity was found to be 843.

AGAAACGTCAATTTCCTGGCCACAGAATCCACTGCC registered an ETS1 binding intensity of 608.

AAAGGGAAGTTGGCGGGAGTTCAAAACCACCGGGGC displayed an ETS1 binding intensity of 347.

In the case of AGGGAGACCGGGCCGGATTGCGGGGAGTGAGCAGGT, the ETS1 binding intensity amounted to 543.

In another experiment the target is T1, ETS1. Briefly: ETS1 binding intensity (PBM fluorescence) in presence of RUNX1, normalised to ETS1-only experiment (arbitrary fluorescence units); higher = stronger binding. As to conditions: ETS1 concentration 1 nM; RUNX1 concentration 25 nM.
In the case of GCCCCTCTTCCTGACTCACACAACCGCCTCTAGTCT, the ETS1 binding intensity is 330.

As for AAAACGCGGAAATACGGTGGCTGCGGCCCGCGGGCA, the ETS1 binding intensity worked out at 573.

For GCTTTGCAGTTTCCTCTGTGGAACACCACACACAGT, the ETS1 binding intensity is 494.

Turning to GCGGAGTGTTACGTAGGAAGTGGTTGTGACGTCATT, the ETS1 binding intensity was 1540.

As for TTCTGGACATGCTTCCTGTGGCTTCTCTCCTGCGCT, the ETS1 binding intensity stood at 598.

Regarding CTGGCCAGCTCCCACGGATGTGGTAGGCAGGCAGCA, the ETS1 binding intensity worked out at 1430.

With GCACGCGCCGGGCGGAACCCACAGGCCTGGAAGCGA, the ETS1 binding intensity amounted to 803.

ACCACCCCCCGTTTCCTCCGAAGTGGTTGGTGCCTT: the ETS1 binding intensity worked out at 494.

On to CCTCATTTCCGGGCTGTTTGCGCGCAAGCCCACATC, for which the ETS1 binding intensity turned out to be 968.

In the case of GCGGAGGGAAGCGGAAATACTTGCGGTGGGGGCGAC, the ETS1 binding intensity turned out to be 19400.

As to ACAGTTTCCTTGCTGTGATGTCAGCCCCCGCCGCAG, the ETS1 binding intensity came out at 682.

With GCTTCGTTTCCCGCCGGGGCTCACCGCGCCCCCCTA, the ETS1 binding intensity was 615.

Take GGAGCAGGAAGCGTCGCCGGGGGGCCCACAAGGGTA: the ETS1 binding intensity worked out at 614.

With CTGGAAACCATTTCCTTTGTGGCCATGAAACAATGG, the ETS1 binding intensity was determined as 601.

For CAGTCAGACGGAAGCCCGGCTTCTGTGGTGCCTGCC, the ETS1 binding intensity worked out at 473.

In the case of CTCTTCTCAGGAAGGGGCTGTGGGATGTAGGATTCC, the ETS1 binding intensity came out at 610.

For GTGACCCAATACTTCCTGCCACAATACTGAGAACTC, the ETS1 binding intensity was determined as 702.

Take AAGATGCCCCCTTCCGCTGGAAAGCGGTAATGCCCA: the ETS1 binding intensity was determined as 705.

Take CACTCCCCCATTCCGGCTGCAGGTTGAGGTTTGGAA: the ETS1 binding intensity was found to be 571.

With CAGAGACACCTGCGGAAGCCACAGGGAGGTCACAGA, the ETS1 binding intensity turned out to be 613.

Turning to AACAGATCCTTCCTGGCCCCCACTAGCCACAGGTTT, the ETS1 binding intensity was determined as 421.

CCGCCTCCGGAAGAATTCTCTGCGGGCATGTTGCTG: the ETS1 binding intensity came out at 775.

As for TGCACACATGAGGAAGGGGTAAGTGGTTTTCCCTAC, the ETS1 binding intensity is 468.

GGAGCAACCGGCCGGATACCGCCACAGCCCTGGCAG: the ETS1 binding intensity worked out at 1400.

As to GCAGAAGGAAGTGTGGCTTGGCGCGGTGGCTCACAC, the ETS1 binding intensity worked out at 405.

In the case of ACCAGGATGTAGTTTAGCTTAGGGGTGGTTATATCG, the ETS1 binding intensity stood at 494.

Turning to AGCACAGGTTCCCAGGAAATGTGGGTTGAACAAGGC, the ETS1 binding intensity came out at 1250.

As to TCAGGGTCAGCAGGAGGAAACCACGCACTACATGCT, the ETS1 binding intensity was 451.

As to TTGGTGGCTTCCTGCCCAGGAGACCACACCCAGCTT, the ETS1 binding intensity stood at 486.

In the case of GTCGTGTTTGGCTTCCTGTGGGCACGCCTGCGTAGC, the ETS1 binding intensity was determined as 516.

For GCAGGAAACGCTTTCTTAACACTATGTGGGTGAGGT, the ETS1 binding intensity came to 691.

Regarding GCAGGCGTGCGCTTCCGCTCCAACCCGCGCACTTCG, the ETS1 binding intensity was 1100.

As to AGCGCTTCCCCTTCCGCTGCCGCAGCCGCCGCCTCC, the ETS1 binding intensity was found to be 466.

As to CTAAGTGCTCTTCCTGCCAACCTGTGGGCGCCTGGC, the ETS1 binding intensity worked out at 686.

For CTGAGGCGCGCCGGAAGGGCTAGCGGTCCCAGCATA, the ETS1 binding intensity is 1430.

In the case of TGAGGGCATAGGAAGTGATGGCCGCAAGGGGATGCC, the ETS1 binding intensity turned out to be 2390.

On to TTCAAAGGAGTCCAAGGAAGTGGTTTAACAGCGATG, for which the ETS1 binding intensity was found to be 1400.

Regarding AGAAACGTCAATTTCCTGGCCACAGAATCCACTGCC, the ETS1 binding intensity turned out to be 501.

As for AAAGGGAAGTTGGCGGGAGTTCAAAACCACCGGGGC, the ETS1 binding intensity came to 494.

As to AGGGAGACCGGGCCGGATTGCGGGGAGTGAGCAGGT, the ETS1 binding intensity amounted to 360.

The values are drawn from the supplement of paper PMC10681739.
